Assay outcomes from PubChem BioAssay.
Most compounds without a hit are left out; they make up all but 12% or so of the library.
Pf growth 96h: Primary qHTS for delayed death inhibitors of the malarial parasite plastid, 96 hour incubation | Potency, µM (highest dose often 28.7 µM), most hits filed as inhibitors | AID 504834, 2011 | 6.9% of 320,000 active | P. falciparum luciferase reporter growth, 96 h
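Erythrocytes infected with luciferase-expressing P. falciparum were dispensed at 2% hematocrit and 0.05% parasitemia (final), then incubated with compounds 96 hours at 37 C in 5% CO2. Luminescence after detection reagent addition reported growth.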
Sm TGR block: qHTS Assay for the Inhibitors of Schistosoma Mansoni Peroxiredoxins | 3% of 360,000 active | Potency, µM (highest dose often 114 µM), actives largely listed as inhibitors | purified TGR, DTNB reduction, TNB absorbance 405 nm; note: nearly all actives have a fitted effect of over 60% in size
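TGR 20 nM + NADPH 100 uM (dispensed conc.), cpd preinc 15 min RT; start with NADPH (500 uM addition) then DTNB (15 mM addition). Kinetic TNB absorbance, 405 nm filter. Four-parameter Hill fit across titration.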
Pf growth 48h: Primary qHTS for delayed death inhibitors of the malarial parasite plastid, 48 hour incubation; 5.9% of 310,000 active; P. falciparum luciferase growth in erythrocytes, 48 h; Potency, µM (top dose mostly 28.7 µM), most hits filed as inhibitors
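A one-generation exposure of luciferase-tagged malaria parasites in RPMI 1640/Albumax erythrocyte culture, 37 C and 5% CO2. Inhibition is inferred from decreased luminescence after adding detection reagent.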
AmpC detergent: qHTS Inhibitors of AmpC Beta-Lactamase (assay with detergent). P00811. AmpC hydrolysis of nitrocefin, absorbance 480 nm, 0.01% Triton. Potency, µM (top dose mostly 114 µM), hits mostly inhibitors. 0.041% of 370,000 active. AID 485294, 2010; note: nearly all actives have a fitted effect of over 25% in size
Target sequence (P00811 whole entry, looked up): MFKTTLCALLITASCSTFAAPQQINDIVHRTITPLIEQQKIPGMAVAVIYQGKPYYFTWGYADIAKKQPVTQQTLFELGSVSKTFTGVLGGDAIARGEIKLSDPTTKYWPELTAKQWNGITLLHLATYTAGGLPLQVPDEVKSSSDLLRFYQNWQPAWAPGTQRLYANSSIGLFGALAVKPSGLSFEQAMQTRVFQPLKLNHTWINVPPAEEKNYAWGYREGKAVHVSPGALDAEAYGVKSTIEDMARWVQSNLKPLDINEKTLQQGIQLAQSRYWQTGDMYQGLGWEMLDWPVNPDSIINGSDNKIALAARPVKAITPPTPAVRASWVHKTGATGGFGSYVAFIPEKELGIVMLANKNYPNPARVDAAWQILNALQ
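AmpC (5.3 nM in the dispensed reagent) in 20 mM phosphate pH 7.0 with 0.01% (detergent screen) or 0.0001% Triton X-100 was preincubated with compounds for 15 min at room temperature. Nitrocefin was then added from an 800 uM solution, and hydrolysis was followed at 480 nm.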
AmpC inh no detg: qHTS Inhibitors of AmpC Beta-Lactamase (assay without detergent); 0.52% of 330,000 active; Potency, µM (series often up to 57.1 µM), most hits filed as inhibitors; AmpC nitrocefin hydrolysis, absorbance 480 nm, 0.0001% Triton; note: nearly all actives have a fitted effect of over 20% in size
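AmpC (5.3 nM in the dispensed reagent) in 20 mM phosphate pH 7.0 with 0.01% (detergent screen) or 0.0001% Triton X-100 was preincubated with compounds for 15 min at room temperature. Nitrocefin was then added from an 800 uM solution, and hydrolysis was followed at 480 nm.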
SARS PLP yeast: qHTS of Yeast-based Assay for SARS-CoV PLP. Potency, µM (highest dose often 32.9 µM), most hits filed as activators. 0.19% of 330,000 active. S. cerevisiae expressing SARS-CoV PLpro, growth rescue. AID 485353, 2010; calls by dose curve; note: nearly all actives have a fitted effect of over 55% in size
Of the large screens only hits and unclear results are named; the others gave an inactive call. Unless noted, calls come from the whole dose curve; as a rule, active = well fitted curve in the direction sought with a large enough effect; inconclusive = small, poorly fitted or top-dose-only effect, or another doubt; inactive = no such curve, though single readings can be large; an effect the other way counts as inactive or inconclusive.

COc1ccc(/C=C2\C(=O)ON=C2c2cccc([N+](=O)[O-])c2)cc1	Sm TGR block 11µM
COCCn1c(=NC(=O)CSC(C)=O)sc2cc(F)ccc21	none (no result: Pf growth 48h)
CN1CCN(S(=O)(=O)c2cccc(C(=O)Nc3sccc3C(N)=O)c2)CC1	Pf growth 96h inconclusive, Pf growth 48h 13µM
Cc1cccc(NC(=O)[C@@H]2CCCN2C(=O)OC(C)(C)C)c1C	none
CC(C)(C)c1nc2c(Br)cc(Br)cc2c(=O)o1	Pf growth 96h 0.37µM
Cc1sc(-n2c(C)ccc2C)c(C#N)c1C	Pf growth 96h 10µM
CCOC(=O)C1=C(C)N(CCCCCC(=O)O)C(=O)NC1c1ccc(Br)cc1 (configuration not stated)	AmpC detergent inconclusive
COC(=O)c1ccc(C2c3c(oc4ccccc4c3=O)C(=O)N2CCCN2CCOCC2)cc1 (configuration not stated)	Pf growth 96h inconclusive, Sm TGR block 25.1µM (no result: Pf growth 48h)
CCOc1ccc(CN2CCN(Cc3c(C)nn(CC)c3C)CC2CCO)cc1 (configuration not stated)	Sm TGR block inconclusive
CC1(C)CC(=O)C2=C(C1)OC(N)=C(C#N)C2c1ccc2c(c1)OCO2 (configuration not stated)	Pf growth 96h inconclusive
COc1ccc(-n2c(N)c(C(=O)NCc3ccco3)c3nc4ccccc4nc32)c(OC)c1	Pf growth 96h inconclusive, Sm TGR block 25.1µM, Pf growth 48h inconclusive, AmpC detergent inconclusive
CCc1ccc(N(CC(=O)NC2CC2)S(=O)(=O)c2ccc(C)cc2)cc1	Sm TGR block 39.8µM
CC(=O)Nc1nnc(SCC(=O)N2C(C)CCCC2C)s1 (configuration not stated)	Pf growth 96h 11.7µM
O=C(c1cccc(OC2CCN(Cc3cccc(OCCO)c3)CC2)c1)N1CCCC1	Pf growth 96h 8.28µM
Cc1cccc(C2c3[nH]c4ccccc4c3CCN2C(=O)Cc2nc(-c3ccccc3)n[nH]2)n1 (configuration not stated)	Pf growth 48h 12µM
CC(C)OC(=O)c1c(NC(=O)C2c3ccccc3Oc3ccccc32)sc2c1CCCC2	none (no result: Pf growth 96h, Pf growth 48h, AmpC inh no detg, SARS PLP yeast)
CCCN(CCC)C(=O)CC(c1ccccc1)c1ccc(C)cc1O (configuration not stated)	Pf growth 96h inconclusive (no result: Pf growth 48h)
C=CCn1c(SC(C)C#N)nc2sc(CC)cc2c1=O (configuration not stated)	Pf growth 96h inconclusive, Pf growth 48h inconclusive
O=C(CNS(=O)(=O)c1ccccc1)OCC(=O)c1c[nH]c2ccccc12	Pf growth 96h 4.1µM, Pf growth 48h 8.3µM
CCN(CC(=O)NCCCn1ccnc1)S(=O)(=O)c1ccc(C)cc1	Pf growth 96h inconclusive
CCn1c(COc2cccc3cccnc23)nnc1SCC(=O)O	Sm TGR block inconclusive (no result: Pf growth 48h)
O=C(CCCNS(=O)(=O)c1ccccc1)NCc1ccco1	none
O=C(Cn1nc(C(=O)O)c2ccccc2c1=O)Nc1cccc(S(=O)(=O)N2CCCCC2)c1	none (no result: Pf growth 96h, Sm TGR block, Pf growth 48h, AmpC detergent)
COc1ccc(C(CNC(=O)c2cccc(S(=O)(=O)Nc3ccc(C)cc3)c2)N2CCCCC2)cc1 (configuration not stated)	Pf growth 96h 9.28µM, Pf growth 48h 8.28µM (no result: SARS PLP yeast)
COc1ccccc1NS(=O)(=O)c1cccc(C(=O)NCC(c2ccccc2OC)N2CCCC2)c1 (configuration not stated)	Pf growth 96h inconclusive, Pf growth 48h 8.28µM
Cc1cccc(CC(=O)NCC(=O)NCc2cc(=O)n(C)c(=O)n2C)c1	none
Cc1[nH]c2ccccc2c1C(=O)CCl	Pf growth 96h 10µM, Sm TGR block 2µM, Pf growth 48h inconclusive
COc1ccc(C(CNC(=O)c2ccc(NS(=O)(=O)c3ccc(F)c(C)c3)cc2)N2CCOCC2)cc1 (configuration not stated)	Pf growth 48h 10.4µM
Cc1ccc(-c2nn(CC(=O)NC3CCCC3)c3c2cnc2ccc(F)cc23)cc1C	none (no result: Pf growth 96h, Pf growth 48h, AmpC inh no detg, SARS PLP yeast)
Cc1ccc(-c2cc[n+](Cc3ccccc3)cc2)cc1	Pf growth 48h 0.928µM
NS(=O)(=O)c1ccc(NC(=O)Nc2ccc(C(F)(F)F)cc2)cc1	Pf growth 96h inconclusive, Pf growth 48h inconclusive
O=C(c1ccc(S(=O)(=O)N2CCCC2)cc1)N(c1ccc(F)cc1)C1C=CS(=O)(=O)C1 (configuration not stated)	none
CSc1nc2nc(-c3ccccc3)cc(C(F)(F)F)n2n1	Pf growth 48h 4.1µM, AmpC detergent inconclusive
Cc1cc(NC(=O)CCl)nn1C	Pf growth 96h 10.4µM, Sm TGR block 28.2µM, Pf growth 48h inconclusive
COc1ccc(S(=O)(=O)N(CC(=O)NCCSc2ccccc2)c2ccc(Cl)cc2)cc1	none (no result: Pf growth 96h, Pf growth 48h, AmpC inh no detg, SARS PLP yeast)
CCOc1ccc(-c2nc(S(=O)(=O)c3ccccc3)c(N3CCC(C(N)=O)CC3)o2)cc1	Pf growth 96h 14.7µM, Sm TGR block 35.5µM, Pf growth 48h inconclusive
COCC(=O)Nc1cc(Sc2ccccc2)ccc1N=C(NC(=O)OC)NC(=O)OC	none (no result: Sm TGR block, AmpC detergent, AmpC inh no detg, SARS PLP yeast)
Cn1c(N2CCN(c3ccccn3)CC2)nc2c1c(=O)n(Cc1ccc(Cl)cc1)c(=O)n2C	Pf growth 48h 12µM, AmpC detergent inconclusive (no result: Pf growth 96h)
COc1ccc(S(=O)(=O)N2CCOC23CCN(S(=O)(=O)c2ccc(F)cc2)CC3)cc1	Pf growth 96h inconclusive, Pf growth 48h inconclusive
Cn1c(=O)c2c(nc(CN3CCN(C(=O)c4ccco4)CC3)n2Cc2cccc(Cl)c2)n(C)c1=O	Sm TGR block 25µM, Pf growth 48h 4.7µM
O=C1NC(=S)S/C1=C\c1ccc(SCc2ccco2)o1	Sm TGR block 1.3µM, AmpC detergent inconclusive
Cc1ccc2c(Br)cc(Br)c(O)c2n1	Pf growth 96h 6.75µM, Pf growth 48h 12µM (no result: Sm TGR block, AmpC detergent, AmpC inh no detg, SARS PLP yeast)
COc1ccc(-c2noc(CN(C)CCC3CCCCO3)n2)cc1 (configuration not stated)	Pf growth 48h inconclusive
Cc1noc(C)c1-c1ccc2ncnc(NCC3CCCCN3C)c2c1 (configuration not stated)	Pf growth 96h 2.3µM, Pf growth 48h 4.1µM
CCN(CC)CCNC(=O)CS(=O)Cc1nc(-c2ccc(C)cc2)oc1C (configuration not stated)	Pf growth 96h inconclusive, Pf growth 48h inconclusive, SARS PLP yeast inconclusive
COCCNC(=O)C1CCN(C(=O)c2cc3sccc3n2Cc2ccc(F)cc2)CC1	Pf growth 48h inconclusive
CC(CCc1ccccc1)NCC#N (configuration not stated)	none
O=C(/C=C/c1ccc(Cl)cc1)OCC(=O)c1ccc[nH]1	none
O=C1CC(c2ccc(Cl)cc2)Sc2nc(-c3ccc(F)cc3)nn21 (configuration not stated)	none (no result: Pf growth 96h, Pf growth 48h, AmpC inh no detg, SARS PLP yeast)
N=c1c2c(n(Cc3ccccc3)c3c1CCC3)CCC2	Pf growth 96h 0.13µM, Pf growth 48h 0.41µM
COc1ccc(CN2CCN(Cc3c[nH]c4ccccc34)CC2CCO)cc1C (configuration not stated)	Pf growth 96h inconclusive, Pf growth 48h inconclusive
